Reference: PubChem BioAssay AID743398 (Broad Institute, 2014)
The whole screen tested about 300,000 compounds, of which about 3,600 (1.2%) were called active. No stated cut-off is given here; in the data, active means activation above about 30% (passing the limit was not always enough); inconclusive means no clear call, values can overlap the other calls. The sample as a whole holds a higher share of actives than the screen did.

Assay: activation of beta-catenin signaling reporter – cell-based, plate reader, single point, primary screen (AID 743398);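 further: 0% = neutral control wells and 100% = positive control wells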
Conditions: Wnt/beta-catenin reporter cell assay, activator, at 9.35 µM, hits give high values

activation, inactive:
Cc1cc(C(=O)COc2ccccc2Cl)c(C)n1C1CC1 -1.86%
CN1C/C(=C/c2cccs2)C(=O)/C(=C\c2cccs2)C1 5.88%
O=C(NNc1ncnc2c1cnn2-c1ccccc1)c1ccco1 0.184%
Cc1ccc2nc(-c3ccco3)c(Cc3cccc(Cl)c3)n2c1 -1.15%
C#CCN(C[C@@H]1[C@@H](OC(=O)NC2CC2)[C@@H](OC(=O)NC2CC2)Cn2c(=O)ccc(=O)n21)S(=O)(=O)c1ccc(C)cc1 -2.83%
COc1ccc(SSc2ccc(OC)cc2C(=O)O)c(C(=O)O)c1 -2.15%
COCc1cc(=O)[nH]c(-c2ccc(C(F)(F)F)cc2)n1 -1.39%
Cc1c(NC(=O)Nc2ccccc2)cccc1[N+](=O)[O-] 1.75%
COc1ccc(CCC(=O)c2ccc(OC)cc2)cc1 5.92%
COc1ccccc1-c1cc2nc(NCc3cccc(Cl)c3)ccn2n1 -1.89%
Cc1ccc(S(=O)(=O)N2CCN(C(=O)CSc3cc(C)ccc3C)CC2)c(C)c1 -0.764%
C=CCOc1cccc(C2C(C(=O)c3ccc(C)o3)=C(O)C(=O)N2CCN2CCOCC2)c1 (stereo not drawn) -3.18%
O=C(/C=C/c1ccccc1)Nc1nnc(SCC(=O)c2ccc3ccccc3c2)s1 -11.8%
Cc1cc(OC(=O)NCCc2ccc(F)cc2)ccc1F 2.45%
Cc1ccc(C)c(CN2CCC(CNC(=O)C3CCCN(c4ncnc5c4nc4n5CCCCC4)C3)CC2)c1 (stereo not drawn) 2.22%
CN(Cc1ccccc1)C(=O)c1cccc(C(=O)N(C)Cc2ccccc2)c1 1.74%
Cc1cc(C)nc(N2CCC(C(=O)Nc3ccc4c(c3)OCCO4)CC2)n1 -5.24%
O=C(Nc1ccc(O)cc1)c1ccc(NC(=O)c2ccco2)cc1 9.09%
Brc1ccc(COCCc2cn(Cc3ccccc3)c3ccccc23)cc1 11.3%
O=C(NCCS(=O)(=O)NCc1ccc(Cl)cc1)c1ccccc1 -1.51%
COc1cc2ccc(C(C)=O)c(O)c2cc1OC 10.2%
O=C(O)c1ccc2c(c1)C(=O)N(NC(=O)c1ccc(O)cc1)C2=O -0.273%
COC(=O)c1cc2c(c3c4ccccc4n(S(=O)(=O)c4cccc(C)c4)c13)C(=O)N(Cc1ccccc1)C2 -4.66%
COc1ccccc1C1/C(=C(/O)c2ccc(OC(C)C)cc2)C(=O)C(=O)N1c1cc(C)on1 (stereo not drawn) -12%
COc1ccc(-c2nnc(-c3ccc4ccccc4c3)o2)cc1 3.21%
O=C(NCc1ccccc1)[C@H]1CCCN1C(=O)[C@@H]1CCCN1C(=O)c1ccc(Cl)cc1Cl -5.01%
COc1ccccc1-c1ccc([C@@H]2C[C@H]3[C@H](CON3C)CN2S(=O)(=O)c2cc(Cl)cc(Cl)c2)cc1 -3.43%
CC(Sc1ccc(S(=O)(=O)N2CCN(C)CC2)cn1)C(=O)NC1CCCC(C)C1C (stereo not drawn) -1.63%
COc1ccc(-c2ccc(CN3C(C(C)C)C(=O)N(Cc4cn(CC5CCCCC5)nn4)CCS3(=O)=O)cc2)cn1 (stereo not drawn) -0.388%
Cc1ccc(Cc2c(-c3ccc(Cl)cc3)nc3c4ccccc4ccn23)cc1 -0.0465%
Clc1ccc(-c2csc(-c3ccncc3)n2)cc1 6.51%
OC[C@@H]1CN(Cc2ccc(-c3ccccc3)cc2)C[C@H](n2cnc3c(NC4CCCC4)ncnc32)O1 -4.89%
CCOC(=O)c1ccc(NC(=S)Nc2cc(C)cc(C)n2)cc1 -1.38%
c1c2c(cc3sc(N4CCCCC4)nc13)OCCO2 1.11%
Cc1cc(N2CCN(C(=O)OC(C)(C)C)C[C@H]2C)ccc1N1CCN(Cc2ccccc2)[C@H](C)C1 -18.5%
COCCCNC(=O)c1ccc(-c2c(C)noc2C)c2ccoc12 3.17%
COc1ccc(N2c3ccccc3CN(Cc3ccccc3)[C@@H](C)[C@H]2Cc2ccc(-c3ccccc3)cc2)cc1 -4.27%
OC[C@@H]1CN(Cc2ccc(F)cc2)C[C@H](n2cnc3c(NC4CCCC4)ncnc32)O1 -2.91%
O=C(C(=O)N1CCC(CNS(=O)(=O)Cc2ccccc2)CC1)c1cc2ccccc2o1 -4.41%
CCOC(=O)c1sc(NC(=O)COc2ncnc3ccccc23)c(C(=O)OCC)c1C -6.66%
CC(C)c1ccc(/C=C/C(=O)NCCCN2CCOCC2)cc1 -3.21%
COc1ccc(C(=O)Nc2nc(-c3ccc(OC)cc3)c(-c3ccc([N+](=O)[O-])cc3)s2)cc1 -2.22%
O=C(CSc1nc2ccccc2o1)N/N=C/c1ccccc1C(=O)O 25.7%
O=C(Nc1ccc(Cl)c(C(F)(F)F)c1)C1Cc2c(-c3ccccc3Oc3ccccc3)ccnc2O1 (stereo not drawn) -4.6%
Cc1ccc2nc(-c3ccc(NC(=O)c4cccnc4)cc3)oc2c1 4.47%
Cn1c(CCN2CCCC2)nc2cc(NS(=O)(=O)c3ccccc3)ccc21 2.48%
Cc1cccc(OCC(=O)Nc2ccccc2F)c1 22.2%
COc1ccc(N=Nc2ccc(O)c(P(=O)(c3ccccc3)c3ccccc3)c2)cc1 1.19%
COc1cc(/C=N\Nc2nc(-c3cccs3)c(NC(C)=O)s2)ccc1O 7.87%
O=C(CSc1nc2ccc([N+](=O)[O-])cc2[nH]1)c1ccc(Cl)cc1 -2.13%
CC(C)Nc1ncnc2c1ncn2[C@H]1CN(Cc2ccncc2)C[C@@H](CO)O1 -2.99%
Cc1cc2cc3n(c2nn1)N=C(Cl)CC3 -1.61%
COc1cccc(-c2nc3nc(C)cc(C)n3c2NC2CCCCC2)c1 5.8%
CC1CCN(C(=O)COC(=O)c2cc(=O)[nH]c3ccccc23)CC1 -3.48%
O=C(COc1ccc(Br)cc1F)NCC1(N2CCCCC2)CCCCC1 -3.51%
CCc1nc2c(OCCOc3ccccc3)cccn2c1N(C)C(=O)c1ccccc1F -2.42%
O=C(Nc1ccncc1)c1cc2ccccc2o1 -4.19%
O=C(c1ccc(N2CCOCC2)c([N+](=O)[O-])c1)N1CCN(c2ccccc2F)CC1 -6.11%
Cc1ccc(NC(=O)c2ccco2)cc1 -2.54%
CCOC(=O)C1CCCN(C(=O)c2cc(-c3cccs3)oc2C)CC1 (stereo not drawn) -1.53%
CN(C)C(=O)N1CCN(C(=O)[C@@H](Cc2ccccc2)NC(=O)[C@H]2O[C@@H](n3ccc(N)nc3=O)[C@H](O)[C@@H]2O)CC1 -0.987%
CCOc1ccc2[nH]c(=S)sc2c1 6.79%
COc1ccc(C(=O)O/N=C(\N)c2ccccn2)cc1[N+](=O)[O-] 17%
COc1ccc(-c2cnc3c(c2)C(=O)N([C@H](C)CO)C[C@@H](C)[C@H](CN(C)Cc2ccccc2)O3)cc1 -0.613%
Nc1ccn([C@@H]2O[C@H](C(=O)N[C@H]3CCCCNC3=O)[C@@H](O)[C@H]2O)c(=O)n1 -3.4%
COC(=O)C1=C(C)N(Cc2cccc(C(F)(F)F)c2)C(=NCc2cccc(C(F)(F)F)c2)NC1c1ccccc1C(F)(F)F (stereo not drawn) -4.8%
O=[N+]([O-])c1ccc(Sc2n[nH]c(-c3ccco3)n2)nc1 -0.107%
O=C(Nc1ccc(Cl)cn1)c1ccccc1-c1ccccc1 -0.296%
COc1ccc(Sc2ccc(NC(=O)c3cccc(Cl)c3)cc2C#N)cc1 -0.516%
CN1CCN(CCNC(=O)Nc2ccccc2[N+](=O)[O-])CC1 -0.54%

activation, active:
COc1ccccc1OCC(=O)O/N=C(\N)c1ccccn1 55.9%
Brc1ccc(C2CC(c3ccccc3)=Nc3ccccc3N2)cc1 (stereo not drawn) 63.6%
O=C(CSc1ccc([N+](=O)[O-])cn1)Nc1ccc(N2CCOCC2)cc1 34.8%
O=C(c1cc(-c2ccccc2O)on1)N1CCCC1 57.5%
Cc1nc(NC(=O)C2CCCCC2)sc1C 37.5%
O=C(O)CSCc1nc2ccccc2s1 39.2%
Cc1ccc(NC(=O)c2csc3c2CCCC3)cc1 33.5%
CCC(=O)Nc1sc(C(=O)Nc2ccccc2)c(C)c1C(=O)OC 68.1%
O=C1c2ccccc2NC(c2ccccn2)N1NS(=O)(=O)c1ccccc1 (stereo not drawn) 31%
Cn1c(=NC(=O)c2cnccn2)sc2ccccc21 40.5%
NC(=O)c1ccccc1N(Cc1ccccc1)S(=O)(=O)c1ccccc1 30%
NC(=O)COC(=O)/C=C/c1ccc2ccccc2n1 48.3%
COc1ccc(Cl)cc1S(=O)(=O)N1CCC(O)(c2ccc(Cl)cc2)CC1 61.9%
COCc1cc(=O)n2[nH]c(C)c(-c3ccccc3)c2n1 47.6%
O=C(NC1CCCC1)c1cc(-c2ccccc2)on1 46.9%
Cc1ccc(NC(=O)c2sccc2C)cc1[N+](=O)[O-] 44.6%
CN(C)c1ccnc2sc(C(=O)c3ccccc3)c(N)c12 79.3%
CCCn1c(N)c(C(=O)CSc2nnc3n2CCCCC3)c(=O)[nH]c1=O 44.1%
